# Measured values published in the supplement of paper PMC11417369.
# The full ranking holds about 25,000 sequences; the median of “ln(normalized median fluorescence intensity)” is about 9.3, and the highest 2% start at about 10. The entries come from a sample that favours the highest values as a whole.
# Test system: PF3D7_0420300 AP2 domain 1 (GST-tagged)
# Experiment: gcPBM binding intensity (ln(normalized median fluorescence intensity)); higher = stronger DNA binding
# In short: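 Binding intensity is the highest Masliner-normalised natural-log median intensity over replicate spots in either probe orientation. To obtain it, GST-tagged P. falciparum DNA-binding domains made in E. coli were incubated for 1 h on an Agilent 4 × 180k array of primer-extended double-stranded 36-bp intergenic genomic probes plus negative controls. Detection used Alexa488 anti-GST antibody with scanning at 488 nm.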
row,Sequence,gcPBM binding intensity (ln)
1,TAGAATAATCTATAAACACACAAACCCAACAAAAGA [CACACA_site6132],9.86
2,GTTTAAAAAAATTATCAACTTTAAAAAGGTAACATT [XGTACX_negctrl_site203],8.99
3,ATTAAATACATTAACACACACACAAATAAATACATA [CACACA_site5583],10.3
4,ACCATATAAATAAACACACACACACGGATATAAATA [CACACA_site7157],10.1
5,TATATACATACATATACACACATATATATATATATA [CACACA_site401],9.44
6,TACAACCTTTAGACAAGTACAAGAATTATATGTGGC [XGTACX_site4581],9.4
7,TAAAAAAAAAAAAATACACACACACCGATATATATA [CACACA_site8498],10.2
8,CAGACGCACGTATTTGCACACATTGCCACGTAATTA [CACACA_site3349],9.42
9,ATATGTTTATTAAATGCATGTCAAGACTTAAGATAT [TGCATGCA_site329],9.24
10,CATACATACAAACACACACACATATATATATATATA [CACACA_site43],9.86
11,TGTAGAAATGGGTGCACACACATATAAAATCTATAT [CACACA_site7224],9.66
12,ATATTATATATATACACACACACATGCATGCACCTA [CACACA_site106],10.2
13,AGTATACATATATATACACACACATATATATATATA [CACACA_site7883],9.61
14,TGTAGCCTGGAGAAGAGTACATAGTATCTGGTAGCT [XGTACX_site4943],9.12
15,TGTTGTAAATTAAAGACATGCACGTGAGAAAATATA [TGCATGCA_site285],9.51
16,AAATAATTTGTTGACACACACACACCCATACAGATA [CACACA_site5291],10.1
17,AATAAATATAAATACACACCCATATAAATATAAATA [CACACA_site7264],9.85
18,GGGAGAAATTTATACATACACACATATATATATTAT [CACACA_site4039],9.62
19,CAGTTGGAAGGAAAGTGTACATAAAAAAAAATATAA [XGTACX_site8784],9.09
20,TTTTATAAATCTAAACGTATCTAAATGAATAATTAA [GTGCAC_negctrl_site44],8.84
21,AGTAACTAATTAAATGCATGTCGATATATATTATAT [TGCATGCA_site1038],9.35
22,TAGTATAATATGAACACACACACACCGACAAAAAAA [CACACA_site5151],9.99

row,Sequence,gcPBM binding intensity (ln)
1,TAATGATTATATGACTGTACATTTGTAGGTATAATT [XGTACX_site3373],9.18
2,TTGTACTACAATCCTTTATTTATTTAAACCTGTATG [CACACA_negctrl_site428],9.14
3,AAAAAAAAAAGACACACACACATATAAATATAAATA [CACACA_site6899],10.2
4,TAAATTAAAAGACACACACACAAAAAAAAAAAAAAA [CACACA_site7131],9.66
5,AAAAAAAAAAAATAATGTACATATGTATTTGAGAAA [XGTACX_site3572],9.23
6,ATATATATAAAACACACACACACATGTTTTAAAACT [CACACA_site78],10.2
7,CACATACACATACACATACACACGCATAGAAACATA [CACACA_site2136],9.79
8,AGAAAGAAAATATATACACACAAAAAAAAATATATA [CACACA_site1412],9.93
9,AACTTTGGCAAACACACACACACACCCACACCCACA [CACACA_site588],10.3
10,AAGCACAAAAAATACACACACAAAAAATAAAAAAAG [CACACA_site1840],10.1
11,CACAGTGATATAAAAACACACATGAATTATAATTTC [CACACA_site1667],9.43
12,AAGGATCACCCACAAACACACATATATATATATATA [CACACA_site559],9.76
13,ATACATATATACATATGTACATATATATATATATAT [XGTACX_site8206],9.3
14,TTGTTATAGAAGCATTCACACACACCCATACATACA [CACACA_site8414],9.87
15,GGACATTTTTATAAGGTGCACGGTTTTGATATTACT [GTGCAC_site9892],9.46
16,ATGGATTATACGTGCACACATATATACCAATAAATA [CACACA_site4524],9.43
17,TACAATATTTTGAGACGTACATATATACATTTACAT [XGTACX_site5880],9.24
18,CATTTTAAAACAGACACACACCAAAAAAAAAAAAAA [CACACA_site6259],9.4
19,TACACCCACCAACACACACACACACCCAAAAAAAAA [CACACA_site498],10.1
20,ATTATGCACAGACACACACACACACTACTAAAAAAT [CACACA_site7252],10.1
21,TATCATTTCATATCAAGTACAAACATTTTACATATA [XGTACX_site5307],9.12
22,GCCATTGTACCATCCACACACATATAAATATGTATA [CACACA_site7303],9.85
